Source: PubChem BioAssay (Tox21)
Inconclusive results are not listed. Activity calls are given as the source filed them. Unless noted, calls follow the shape of the full dose curve.

Legend:
[1] = Nuclear factor erythroid 2-related factor 2/antioxidant responsive element (Nrf2/ARE) small molecule agonists: qHTS cell viability counter screen in human keratinocytes (AID 1919968; active = well fitted curve in the direction sought with a large enough effect in the repeat runs; an effect the other way counts as inactive or inconclusive; also: nearly all actives have a fitted effect of over 55% in size)
Outline: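 Measured as CellTiter-Fluor fluorescence, this readout tracks cytotoxicity in the same wells as the ARE-luciferase screen. HaCaT reporter cells (1,500/well) received compounds after a 5 h pre-incubation and were exposed for 23 h.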

[2] = Nuclear factor erythroid 2-related factor 2/antioxidant responsive element (Nrf2/ARE) small molecule agonists: luciferase reporter gene qHTS assay in human keratinocytes (AID 1919969); also: nearly all actives have a fitted effect of over 35% in size
[3] = target: Gonadotropin-releasing hormone receptor (Homo sapiens) (UniProt P30968); experiment: Human gonadotropin-releasing hormone receptor (GnRHR) small molecule agonists, calcium flux assay in GnRHR-HEK293 cells (AID 1920063); also: nearly all actives have a fitted effect of over 35% in size
Outline: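 Fluorescence kinetics (480 nm excitation, 540 nm emission; 3 min, 1 s steps) report calcium mobilisation in human GnRHR-HEK293 cells in agonist mode. Dye incubation: 1 h, 37 C.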

[4] = target: KiSS-1 receptor (Homo sapiens) (UniProt Q969F8); experiment: Human kisspeptin (KISS1R) small molecule agonists, calcium flux assay in KISS1R-HEK293 cells (AID 1920064; active = well fitted curve in the direction sought with a large enough effect in the repeat runs; an effect the other way counts as inactive or inconclusive)
Outline: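 Measures KISS1R agonism through calcium-sensitive dye fluorescence in stably transfected HEK293 cells, read for 3 min after pin-tool compound delivery; 15-point titrations in triplicate.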

[5] = G protein-coupled receptor (GPCR) small molecule agonists, calcium flux assay: HEK293 wild type cell line counter screen (AID 1920065)
Outline: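 Readout: fluorescence at 480 nm excitation/540 nm emission, sampled at 1 s intervals for 3 min. Cells had been cultured 18 h, then dye-loaded 1 h at 37 C before compound or ATP addition.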

[6] = p53 small molecule agonists, cell-based qHTS assay with human liver microsomes (AID 1963577);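 also: p53 response element beta-lactamase reporter cells with liver microsomes plus NADPH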
Outline: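 16 h, 37 C exposure of p53RE-bla cells to compounds with human liver microsomes and NADPH (0.5 mg/mL final each); detection via LiveBLAzer mixture, 2 h dark at room temperature.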

[7] = p53 small molecule agonists, cell-based qHTS assay with rat liver microsomes (AID 1963578)
Outline: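 With rat liver microsomes and NADPH present (0.5 mg/mL final each), p53RE-bla cells are treated with compound for 16 h at 37 C. LiveBLAzer detection mixture is then applied for 2 h at room temperature in the dark.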

[8] = p53 small molecule agonists, cell-based qHTS assay with human liver microsomes: qHTS cell viability counter screen (AID 1963579); also: nearly all actives have a fitted effect of over 45% in size
Outline: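 In this multiplexed counter screen, the reporter plates were subsequently treated with CellTiter-Glo so that cell viability, reflected by luminescence, could be recorded for p53RE-bla cells dosed 16 h with compounds under microsomal activation (HLM and NADPH).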

[9] = p53 small molecule agonists, cell-based qHTS assay with rat liver microsomes: qHTS cell viability counter screen (AID 1963580); also: nearly all actives have a fitted effect of over 45% in size
Outline: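 In HCT-116 cells carrying a p53 response element-bla reporter, compounds were metabolically activated in situ by rat liver microsomes with NADPH over 16 h. Cell ATP content then served as the cytotoxicity measure.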

[10] = p53 small molecule agonists, cell-based qHTS assay: qHTS cell viability counter screen (AID 1963581); also: nearly all actives have a fitted effect of over 45% in size
Outline: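 In the same plates used for the p53 bla reporter, HCT-116 cells given compounds for 16 h at 37 C received CellTiter-Glo; luminescence was recorded 30 min later at room temperature.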

[11] = p53 small molecule agonists, cell-based qHTS assay (AID 1963582; active = well fitted activation curve with a large enough effect in the signal ratio in the repeat runs, not every such curve was filed as active; the % refers to the signal ratio)
Outline: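 Compounds are pin-transferred in DMSO onto p53RE-bla cells and incubated 16 h at 37 C. The B/G FRET beta-lactamase substrate is then applied for 2 h at RT and fluorescence recorded.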

[12] = target: 5-hydroxytryptamine receptor 2A (Homo sapiens) (UniProt P28223); experiment: 5-hydroxytryptamine receptor 2A (HTR2A) small molecule antagonists, cell-based qHTS assay (AID 1963586); also: nearly all actives have a fitted effect of over 45% in size
Outline: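 Antagonist-mode intracellular calcium assay: DOI (4 nM) added after 5 min compound pre-incubation at room temperature to dye-loaded HTR2A-CHO cells. Fluorescence followed for 3 min, sampled every second.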

[13] = target: 5-hydroxytryptamine receptor 2A (Homo sapiens) (UniProt P28223); experiment: 5-hydroxytryptamine receptor 2A (HTR2A) small molecule agonists, cell-based qHTS assay (AID 1963587); also: nearly all actives have a fitted effect of over 30% in size
Outline: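 HTR2A-CHO cells, plated 18 h at 37 C/5% CO2, dye-loaded 1 h at 37 C; compounds in DMSO added by pin tool (agonist mode). Intracellular calcium flux read as kinetic fluorescence on FDSS over 2 min at 1 s intervals.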

[14] = target: Muscarinic acetylcholine receptor M1 (Homo sapiens) (UniProt P11229); experiment: Cholinergic receptor muscarinic 1 (CHRM1) small molecule antagonists, cell-based qHTS assay (AID 1963588); also: nearly all actives have a fitted effect of over 40% in size
Outline: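 CHRM1-CHO calcium-flux assay, antagonist mode. Cells were seeded 18 h, dye-loaded 1 h at 37 C and given compound for 5 min at RT, then acetylcholine was added at 50nM. FDSS fluorescence was read 3 min; 15 concentrations, three runs.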

[15] = target: Muscarinic acetylcholine receptor M1 (Homo sapiens) (UniProt P11229); experiment: Cholinergic receptor muscarinic 1 (CHRM1) small molecule agonists, cell-based qHTS assay (AID 1963589); also: nearly all actives have a fitted effect of over 35% in size
Outline: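 Each compound was tested at 15 concentrations across three independent runs on dye-loaded CHO cells stably expressing human CHRM1, reading intracellular calcium fluorescence kinetically at 1 sec intervals.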

[16] = cAMP Responsive Elements (CRE) small molecule agonists, cell-based qHTS assay (AID 1963590)
Outline: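 Cell line: CRE-bla HEK 293T; medium DMEM/10% dialyzed FBS/0.1 mM NEAA/1 mM pyruvate/25 mM HEPES; 3 h compound exposure; beta-lactamase FRET readout after 2 h substrate loading at RT.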

[17] = cAMP Responsive Elements (CRE) small molecule antagonists, cell-based qHTS assay (AID 1963591; active = well fitted inhibition curve with a large enough effect in the signal ratio in the repeat runs, not every such curve was filed as active; the % refers to the signal ratio)
Outline: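 Inhibition of NKH477-driven (0.25 uM final) CRE-beta-lactamase signal in HEK293T cells, 3 h compound exposure at 37 °C, detected by FRET substrate fluorescence.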

[18] = target: Beta-2 adrenergic receptor (Homo sapiens) (UniProt P07550); experiment: Adrenergic beta2 receptor (ADRB2) small molecule antagonists, cell-based qHTS assay (AID 1963592); also: series mostly up to about 92 µM; nearly all actives have a fitted effect of over 50% in size
Outline: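 Cells (CHO, stable ADRB2 overexpression) incubated 18-20hr at 37C; compounds added from DMSO; agonist mix (1nM isoproterenol, 100uM IBMX, 25uM Ro-20-1724) added; 0.5hr RT; d2-cAMP and anti-cAMP-cryptate added; 1hr RT; 665/615 nm read.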

[19] = target: D(2) dopamine receptor (Homo sapiens) (UniProt P14416); experiment: Dopamine D2 receptor (DRD2) small molecule agonists, cell-based qHTS assay (AID 1963594); also: nearly all actives have a fitted effect of over 35% in size
Outline: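 HEK293 cells stably expressing DRD2 were cultured 24 h at 37 C, then given Ro20-1724 (0.1 mM final) and compounds for 10 min at room temperature. NKH477 (200nM) was then added for 30 min. cAMP was read by HTRF.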

[20] = target: D(2) dopamine receptor (Homo sapiens) (UniProt P14416); experiment: Dopamine D2 receptor (DRD2) small molecule antagonists, cell-based qHTS assay (AID 1963595; active = well fitted inhibition curve with a large enough effect in the signal ratio in the repeat runs, with a control signal flat; the % refers to the signal ratio)
Outline: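 Readout: HTRF cAMP, cAMP-d2 competing with cellular cAMP for anti-cAMP cryptate, read after 1 h. Cells: DRD2-HEK293. Conditions: 0.1 mM Ro20-1724, 12 nM quinpirole, 200 nM NKH477, 30 min RT.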

Measured: Potency

Chain of Beta-2 adrenergic receptor (Homo sapiens) (P07550 whole entry, looked up): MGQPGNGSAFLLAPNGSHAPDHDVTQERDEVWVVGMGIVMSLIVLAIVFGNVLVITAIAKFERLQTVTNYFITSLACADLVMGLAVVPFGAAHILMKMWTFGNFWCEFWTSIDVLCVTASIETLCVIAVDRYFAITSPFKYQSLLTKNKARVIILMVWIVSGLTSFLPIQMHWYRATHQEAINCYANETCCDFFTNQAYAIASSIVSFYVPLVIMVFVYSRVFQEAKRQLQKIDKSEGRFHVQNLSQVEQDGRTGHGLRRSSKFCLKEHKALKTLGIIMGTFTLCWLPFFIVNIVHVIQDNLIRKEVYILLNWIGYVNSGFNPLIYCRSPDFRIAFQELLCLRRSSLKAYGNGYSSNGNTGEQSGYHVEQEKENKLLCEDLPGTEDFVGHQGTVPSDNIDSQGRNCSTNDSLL
Chain of D(2) dopamine receptor (Homo sapiens) (P14416 whole entry, looked up): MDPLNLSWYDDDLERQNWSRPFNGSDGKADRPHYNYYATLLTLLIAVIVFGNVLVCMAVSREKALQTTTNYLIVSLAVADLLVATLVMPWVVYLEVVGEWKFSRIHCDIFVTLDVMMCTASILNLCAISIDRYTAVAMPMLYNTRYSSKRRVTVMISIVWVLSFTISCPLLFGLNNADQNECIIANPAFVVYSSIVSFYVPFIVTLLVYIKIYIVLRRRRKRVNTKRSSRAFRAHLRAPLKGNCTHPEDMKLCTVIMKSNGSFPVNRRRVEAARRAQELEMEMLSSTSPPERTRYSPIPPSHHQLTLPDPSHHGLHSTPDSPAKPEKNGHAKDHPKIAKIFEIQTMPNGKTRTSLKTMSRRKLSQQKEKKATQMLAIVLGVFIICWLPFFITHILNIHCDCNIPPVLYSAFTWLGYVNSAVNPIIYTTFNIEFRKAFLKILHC
Chain of Gonadotropin-releasing hormone receptor (Homo sapiens) (P30968 whole entry, looked up): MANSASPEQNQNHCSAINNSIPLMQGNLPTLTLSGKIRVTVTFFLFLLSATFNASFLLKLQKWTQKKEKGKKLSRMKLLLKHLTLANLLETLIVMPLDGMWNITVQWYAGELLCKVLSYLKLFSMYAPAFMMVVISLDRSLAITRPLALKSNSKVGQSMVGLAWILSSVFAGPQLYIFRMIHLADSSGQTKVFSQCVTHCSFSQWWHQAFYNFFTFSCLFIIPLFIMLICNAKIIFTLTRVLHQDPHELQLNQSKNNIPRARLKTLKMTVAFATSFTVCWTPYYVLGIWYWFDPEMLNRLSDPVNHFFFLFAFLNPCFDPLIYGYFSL
Chain of 5-hydroxytryptamine receptor 2A (Homo sapiens) (P28223 whole entry, looked up): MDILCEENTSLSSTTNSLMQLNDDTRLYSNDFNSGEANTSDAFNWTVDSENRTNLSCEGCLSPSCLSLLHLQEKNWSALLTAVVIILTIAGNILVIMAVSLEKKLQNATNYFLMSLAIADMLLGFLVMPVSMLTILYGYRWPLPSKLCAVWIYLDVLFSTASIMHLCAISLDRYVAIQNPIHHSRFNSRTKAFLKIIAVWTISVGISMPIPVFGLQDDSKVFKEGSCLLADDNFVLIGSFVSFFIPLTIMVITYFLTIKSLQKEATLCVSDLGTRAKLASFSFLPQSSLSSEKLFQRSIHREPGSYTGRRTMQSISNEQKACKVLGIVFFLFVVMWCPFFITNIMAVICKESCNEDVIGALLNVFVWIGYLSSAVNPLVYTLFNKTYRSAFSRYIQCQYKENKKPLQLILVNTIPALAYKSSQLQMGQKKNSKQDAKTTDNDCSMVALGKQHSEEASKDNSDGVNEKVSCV
Chain of KiSS-1 receptor (Homo sapiens) (Q969F8 whole entry, looked up): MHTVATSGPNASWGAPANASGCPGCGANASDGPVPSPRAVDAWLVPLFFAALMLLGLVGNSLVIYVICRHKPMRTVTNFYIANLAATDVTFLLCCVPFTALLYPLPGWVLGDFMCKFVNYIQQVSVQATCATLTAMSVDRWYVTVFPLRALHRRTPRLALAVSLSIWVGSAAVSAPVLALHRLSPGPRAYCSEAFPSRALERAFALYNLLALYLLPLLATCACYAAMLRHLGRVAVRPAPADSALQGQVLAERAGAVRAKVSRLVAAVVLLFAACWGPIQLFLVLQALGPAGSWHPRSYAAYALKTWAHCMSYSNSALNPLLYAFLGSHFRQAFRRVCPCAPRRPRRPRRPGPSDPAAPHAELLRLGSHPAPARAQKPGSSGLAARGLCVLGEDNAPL
Chain of Muscarinic acetylcholine receptor M1 (Homo sapiens) (P11229 whole entry, looked up): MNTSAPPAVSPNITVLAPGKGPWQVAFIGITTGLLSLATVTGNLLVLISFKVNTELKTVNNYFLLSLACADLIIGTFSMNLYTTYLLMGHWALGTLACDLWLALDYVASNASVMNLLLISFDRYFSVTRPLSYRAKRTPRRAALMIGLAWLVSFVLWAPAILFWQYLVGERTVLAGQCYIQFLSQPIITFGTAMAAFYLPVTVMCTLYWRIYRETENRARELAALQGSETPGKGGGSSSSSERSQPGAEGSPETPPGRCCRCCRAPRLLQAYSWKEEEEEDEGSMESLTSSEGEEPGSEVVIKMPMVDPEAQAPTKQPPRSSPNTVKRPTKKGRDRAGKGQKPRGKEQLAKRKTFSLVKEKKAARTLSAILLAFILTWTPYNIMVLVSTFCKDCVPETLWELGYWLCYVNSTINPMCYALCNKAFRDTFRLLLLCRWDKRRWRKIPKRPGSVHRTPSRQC

CCCC(=O)OCOC(=O)C1=C(C)NC(C)=C(C(=O)OC)C1c1cccc(Cl)c1Cl (stereo not given)
inactive: all assays above

O=C(CCCl)NCc1ccccc1
inactive: all assays above

CN1C(=O)N(C)C(O)C1O (stereo not given)
inactive: all assays above

CCc1nccnc1C
inactive: all assays above

CCC1(C)NC(=O)NC1=O (stereo not given)
inactive: all assays above

O=c1[nH]cnc2nc[nH]c12
inactive: all assays above

C=CC(=O)OCC1CCCO1 (stereo not given)
inactive: all assays above
